# TIM10 inh = growth inhibitors of isogenic TIM10 control yeast, primary screen, counter-screen for tim10-1 yeast inhibitor project, luminescence, uHTS; 330,000 compounds, 1.4% hits; AID 463195, 2010; S. cerevisiae TIM10 strain growth, BacTiter-Glo luminescence, 24 h; inhibition, % at 10 µM;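 active = inhibition of 40% or more at the single tested concentration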;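 note: wild-type TIM10 isogenic control strain grown at permissive 25 °C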
# tim23-1 inh = growth inhibitors of tim23-1 mutant yeast, primary screen, luminescence, uHTS | S. cerevisiae tim23-1 growth, BacTiter-Glo luminescence, 24 h | inhibition, % at 20 µM | 330,000 compounds, 1.3% hits | AID 463212, 2010;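 active = growth inhibition of the mutant yeast at or above 50%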;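 note: temperature-sensitive mutant grown at 25 °C; plate controls were DMSO-treated mutant yeast for no effect and medium wells lacking yeast for full effect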
# NALP1 yeast inh = NALP1 inflammasome inhibitors in reconstituted yeast, colorimetric, S. cerevisiae, triplicate retest; S. cerevisiae NALP1/ASC/caspase-1 growth, X-gal OD620, 72 h; inhibition, % at 10 µM; 280,000 compounds, 0.61% hits; AID 2071, 2009; in the data active = inhibition mostly above about 24%, no sharp cut-off; inactive = mostly below about 32%
# tim10-1 inh = growth inhibitors of tim10-1 mutant yeast, primary screen, luminescence, uHTS | S. cerevisiae tim10-1 ts strain growth, BacTiter-Glo, 24 h | inhibition, % at 20 µM | 330,000 compounds, 2.2% hits | AID 463190, 2010;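 active = inhibition of at least 40%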;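 note: mutant grown at 25 °C; 0% = DMSO wells with yeast and 100% = wells holding no yeast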
# PfHsp90 yeast 2 = growth inhibition of PfHsp90-expressing yeast, primary screen, antimalarial PfHsp90 inhibitor project, S. cerevisiae, BacTiter-Glo luminescence, single point, set 2; BacTiter-Glo ATP, 48 h; yeast lacking PDR1 and PDR3 efflux regulators; 310,000 compounds, 0.32% hits; AID 504621, 2011; inhibition, % at 9.4 µM;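 active = every replicate shows inhibition above about 80%, whatever the replicate mean, limit read from the data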;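 note: 0% = DMSO neutral controls and 100% = 20 µM radicicol positive controls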
# SKKanGAS inh = S. pyogenes SKKanGAS growth inhibitors in kanamycin, primary screen, streptokinase expression inhibitor project, SKKanGAS strain, BacTiter-Glo luminescence; 6 h; inhibition, % at 7.5 µM; 300,000 compounds, 1.3% hits; AID 1662, 2009;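 active = mean replicate score, as percent of positive control median, at least 50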;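 note: strain carries kanamycin resistance gene driven by streptokinase promoter and grows in 40 µg/ml kanamycin; loss of luminescence reflects streptokinase promoter inhibition or plain growth inhibition; 0% = median of DMSO wells and 100% = positive control at its reference dose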
# tim10 confirm = growth inhibitors of wild-type TIM10 yeast, confirmation, counter-screen for tim10-1 synthetic lethality project, single concentration, luminescence, S. cerevisiae; shares compounds with TIM10 inh; S. cerevisiae tim10 strain growth, BacTiter-Glo luminescence, 24 h; inhibition, % at 10 µM; 4,600 compounds, 63% hits;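 active = inhibition of yeast growth at or above a set limit in either of two replicates at 10 µM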;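 note: this counterscreen used the strain with wild-type TIM10; 0% = yeast with DMSO and 100% = medium wells lacking yeast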
# The depositor's hits bear a star; ? = inconclusive; . = not tested or not shown. Rows were chosen to be rich in hits. Some 4.8% of all compounds tested hit in one or more screens of this group.
SMILES,TIM10 inh,tim23-1 inh,NALP1 yeast inh,tim10-1 inh,PfHsp90 yeast 2,SKKanGAS inh,tim10 confirm
COc1cc(OC)c(C=CC(=O)c2ccccc2O)c(OC)c1,.,.,.,.,9,.,.
COC(=O)C(C)N(C(=O)c1cccc2ccccc12)c1c(C)cccc1C (stereo unspecified),42*,44,8,27,-6,3,31*
COc1ccc(CCn2c(C)cc(C(=O)CCl)c2C)cc1OC,42*,48,-19,-3,2,-13,44*
CC(C)(C)c1ccc(C(=O)Nc2cccc([N+](=O)[O-])c2)cc1,.,.,26,.,-26,13,.
Cc1cc(C)nc(SCc2cc(=O)c(OC(=O)c3ccco3)co2)n1,42*,37,33,18,-8,2,37*
O=C(CNc1ccc2ccccc2c1)N/N=C/c1ccc(OC(=O)/C=C/c2ccco2)cc1,41*,10,25,29,-22,7,36*
O=S(=O)(Nc1cccc2ncccc12)c1cccs1,43*,40,32,31,-101,87*,48*
O=C(CCl)c1ccc2c(c1)CCN2C(=O)C1CC1,60*,-7,0,9,.,-16,74*
CCC(=O)Nc1ccc2c(c1)C(=O)c1ccccc1C2=O,42*,36,-12,35,0,-1,28
O=C(COc1ccccc1)N=C1SC2CS(=O)(=O)CC2N1c1ccccc1 (stereo unspecified),97*,6,7,14,6,-5,-5
O=C(COc1ccc(Cl)cc1Cl)N(c1ccccn1)C1CCCCC1,22,40,21,16,-13,0,.
Cc1noc(C(=O)N2CCN(c3ccc(F)cc3)CC2)c1Cl,-9,-7,16,-10,-1,-6,.
O=[N+]([O-])c1ccc(N=NN(CCO)CCO)cc1,10,13,33,7,11,-6,.
CN1CCOCCOc2ccccc2OCCOCC1,58*,12,.,2,-5,0,-2
COc1ccc(/C(C)=N/NC(=S)NCCc2ccccc2)c(O)c1,43*,27,-14,28,14,?,37*
CC(C)(C)c1cc(CCC(=O)NN)cc(C(C)(C)C)c1O,-19,8,9,4,.,7,.
O=C1C2CC=CCC2C(=O)N1Cc1ccccc1 (stereo unspecified),-12,-7,-3,-12,9,6,.
COc1cc(NC(=O)c2cccs2)ccc1NC(=O)c1ccco1,47*,26,13,9,-5,-8,-2
O=C(CN1CCCCCCC1)N/N=C/c1ccc([N+](=O)[O-])o1,-1,-7,15,9,-10,5,.
CCOC(=O)/C=C/C(=O)OCC(=O)NCc1ccccc1,42*,34,31,36,9,.,21
CN(CC(=O)Nc1cccc(F)c1)C(=O)Cn1cnc2c1c(=O)n(C)c(=O)n2C,11,4,.,5,-2,-13,.
CC(=O)Nc1ccc(S(=O)(=O)N2CCC(NC(C)=O)(c3cccc(F)c3)CC2)cc1,12,21,-9,-9,-14,-7,.
CC(C)(C)NC(=O)NC(=O)COC(=O)c1cccc(NS(=O)(=O)c2ccc(F)c(F)c2)c1,-4,12,18,2,-2,7,.
Fc1ccccc1/C=N/n1cc(-c2ccccc2)[nH]c1=S,45*,22,.,38,-19,-15,47*
COc1ccccc1-c1cc(C(F)(F)F)nc(S(=O)(=O)CCCC(=O)NCc2ccc(F)cc2)n1,50*,9,14,38,.,-8,14
SMILES,TIM10 inh,tim23-1 inh,NALP1 yeast inh,tim10-1 inh,PfHsp90 yeast 2,SKKanGAS inh,tim10 confirm
O=c1c2c(nc3c(-c4cccc5ccccc45)c[nH]n13)CCC2,-9,-4,-10,14,12,16,.
COc1cccc(-c2sc3ccc(OC)cc3c2C#CC2(O)CCCCC2)c1,13,17,.,15,-1,.,.
CC(C)(C)c1nc(NC(=O)Nc2ccccc2)sc1Br,49*,2,18,35,0,68*,49*
Cc1nc2ccc(-c3nc4ccccc4o3)cc2[nH]1,47*,48,-1,-1,5,-5,34*
O=C(O)c1ccc2c(c1)C1C=CCC1C(c1cc3c(cc1Br)OCO3)N2 (stereo unspecified),-4,29,8,-17,-98,16,.
CC(C)CC(=O)NC(=S)Nc1ccc(NC(=O)c2ccco2)cc1,46*,40,20,15,30,-1,-23
O=C(CCl)Oc1ccc2occ(C(=O)c3cccs3)c2c1,61*,-20,-3,17,1,-8,41*
CC1CCC(C(C)C)C(OCC(O)CNC(C)c2ccccc2)C1 (stereo unspecified),35,25,20,33,-8,1,.
CN(C)S(=O)(=O)c1ccc2nc(NC(=O)c3cccs3)sc2c1,27,41,-1,21,7,-3,.
COC(=O)C1=C(C)N(c2ccc(C)c(C)c2)/C(=C/c2ccco2)C1=O,48*,38,11,37,10,2,47*
Cc1cccc(C)c1-n1c(C)cc(/C=N/NC(=O)CSc2ncccn2)c1C,24,23,8,18,-5,5,.
FC(F)(F)c1ccc(NC(=S)NCc2ccccc2)cc1,45*,43,0,36,0,32,47*
Cc1cc(Cl)c2oc(C(=O)N(CCO)Cc3ccccc3)c(C)c2c1,-5,32,6,-9,-1,0,.
CN1CCN(c2nc(-c3ccc(Cl)cc3)nc3ccccc23)CC1,41*,46,11,17,-12,4,22
C[C@]12C(=O)N(c3ccccc3)C(=O)N1[C@H]1c3ccccc3OC[C@@H]1[C@H]2c1ccccc1,42*,46,.,28,-45,.,47*
COc1ccc(C2CC(c3cccs3)=NN2C(=O)CSc2nc(=O)n3ccc(C)cc3n2)cc1 (stereo unspecified),-1,4,.,5,-1,15,.
COCc1ccc(CN2CCc3c([nH]c4ccccc34)C2CC(C)C)o1 (stereo unspecified),9,24,13,19,.,-2,.
O=C(c1ccc([N+](=O)[O-])o1)N1CCN(Cc2ccccc2)CC1,43*,40,17,33,-12,13,38*

# Assay outcomes (PubChem BioAssay)
